# Counter-ions that a name gives are not always drawn. A number with no mark means an inactive call.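 Rule for the calls: active = AUC significantly below DMSO controls by Student t-fit with adjusted P under 0.01; inactive = not significantly reduced.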
# Tested on: Haemophilus parainfluenzae
# Experiment: growth AUC normalised to DMSO control (fraction of control); higher = less growth inhibition, active = hit call of the paper
# Conditions: 20 µM
# How it was run: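 Hemin and NAD were added to the medium for Haemophilus parainfluenzae. All pathogens, after two anaerobic passages, were inoculated at a starting OD578 of 0.01 into pre-reduced mGAM plates with 20 μM compound and 1% DMSO under breathable seals, and OD578 was read hourly for 24 h in three biological replicates. AUC of each growth curve was obtained with the trapezoidal rule up to the exponential-to-stationary transition and normalised to DMSO controls from the same plate.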
row,SMILES,growth AUC normalised to DMSO control
1,NC(=O)N1c2ccccc2C=Cc2ccccc21 [Carbamazepine],0.989
2,Cc1c(Cl)cccc1Nc1ccccc1C(=O)O [Tolfenamic acid],0.852 (active)
3,Oc1ncnc2[nH]ncc12 [Allopurinol],1.01
4,Cc1cc(=O)oc2cc(O)ccc12 [Hymecromone],1
5,CC(=O)Oc1cccc2c1C(=O)c1c(OC(C)=O)cc(C(=O)O)cc1C2=O [Diacerein],0.779 (active)
6,Cc1cn([C@H]2C[C@H](N=[N+]=[N-])[C@@H](CO)O2)c(=O)[nH]c1=O [Zidovudine],0.581 (active)
7,C[C@]12CC[C@@H]3c4ccc(O)cc4CC[C@H]3[C@@H]1CCC2=O [Estrone],0.966
8,O=C(Nc1cccc2c(=O)cc(-c3nnn[nH]3)oc12)c1ccc(OCCCCc2ccccc2)cc1 [Pranlukast],0.996
9,CC[C@H]1OC(=O)[C@H](C)[C@@H](O[C@H]2C[C@@](C)(OC)[C@@H](O)[C@H](C)O2)[C@H](C)[C@@H](O[C@@H]2O[C@H](C)C[C@H](N(C)C)[C@H]2O)[C@](C)(O)C[C@@H](C)C(=O)[C@H](C)[C@@H](O)[C@]1(C)O [Erythromycin],0.028 (active)
10,O=C(O)c1cccnc1Nc1cccc(C(F)(F)F)c1 [Niflumic acid],1.02
11,CCCCc1cc2ccccc2c(OCCN(C)C)n1 [Dimethisoquin hydrochloride],0.97
12,CCN(CC)C(=O)Nc1ccc(OCC(O)CNC(C)(C)C)c(C(C)=O)c1 (configuration not stated) [Celiprolol hydrochloride],0.991

# Source: the supplement of paper PMC12350171
